# Assay outcomes as filed in PubChem.
# PfHsp90 yeast 2: growth inhibition of PfHsp90-expressing yeast, primary screen, antimalarial PfHsp90 inhibitor project, S. cerevisiae, BacTiter-Glo luminescence, single point, set 2; BacTiter-Glo ATP, 48 h; yeast lacking PDR1 and PDR3 efflux regulators; inhibition, % at 9.4 µM; 310,000 tested, 0.32% active;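 active means every replicate shows inhibition above about 80%, whatever the replicate mean, limit read from the data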;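 further: 0% = DMSO neutral controls and 100% = 20 µM radicicol positive controls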
# tim10-1 inh: growth inhibitors of tim10-1 mutant yeast, primary screen, luminescence, uHTS; S. cerevisiae tim10-1 ts strain growth, BacTiter-Glo, 24 h; 330,000 tested, 2.2% active; AID 463190, 2010; inhibition, % at 20 µM;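 active means inhibition of at least 40%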;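 further: mutant grown at 25 °C; 0% = DMSO wells with yeast and 100% = wells holding no yeast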
# NLRP3 yeast inh: NALP3 inflammasome inhibitors in reconstituted yeast, primary screen, luminescence, uHTS; Yeast reconstituted NLRP3/ASC/caspase-1, beta-gal luminescence, 24 h; AID 2825, 2010; 330,000 tested, 0.39% active; inhibition, % at 10 µM;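 active means inhibition of 50% or more; inactive means inhibition below 50%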;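 further: plate controls were induced DMSO wells for no effect and uninduced yeast grown without galactose for full effect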
# tim23-1 inh: growth inhibitors of tim23-1 mutant yeast, primary screen, luminescence, uHTS; S. cerevisiae tim23-1 growth, BacTiter-Glo luminescence, 24 h; inhibition, % at 20 µM; 330,000 tested, 1.3% active; AID 463212, 2010;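 active means growth inhibition of the mutant yeast at or above 50%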;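 further: temperature-sensitive mutant grown at 25 °C; plate controls were DMSO-treated mutant yeast for no effect and medium wells lacking yeast for full effect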
# TIM10 inh: growth inhibitors of isogenic TIM10 control yeast, primary screen, counter-screen for tim10-1 yeast inhibitor project, luminescence, uHTS | S. cerevisiae TIM10 strain growth, BacTiter-Glo luminescence, 24 h | inhibition, % at 10 µM | 330,000 tested, 1.4% active;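 active means inhibition of 40% or more at the single tested concentration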;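 further: wild-type TIM10 isogenic control strain grown at permissive 25 °C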
# tim10-1 conf: growth inhibitors of tim10-1 mutant yeast, confirmation, single concentration, luminescence, S. cerevisiae. inhibition, % at 20 µM. shares compounds with tim10-1 inh. 7,400 tested, 56% active. AID 463213, 2010. S. cerevisiae tim10-1 ts strain growth, BacTiter-Glo, 24 h;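 active means inhibition of yeast growth at or above a set limit in either of two repeat tests at 20 µM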;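 further: tim10-1 mutant grown at permissive 25 °C to find synthetic lethal compounds; 0% = DMSO yeast wells and 100% = medium wells without yeast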
# The depositor's hits bear a star; · = not tested or not shown; ! = a repeat was not active. Sampled rows, rich in hits. Any-hit rate of the full collection: about 3.7%.
SMILES,PfHsp90 yeast 2,tim10-1 inh,NLRP3 yeast inh,tim23-1 inh,TIM10 inh,tim10-1 conf
Cc1ccnc(NC(=O)C2CCCN(c3ncnc4c3nc3n4CCCCC3)C2)c1 (stereo unspecified),-8,45*,6,33,22,17
O=C(NC1CCCCC1)[C@H](CSCc1ccccc1)N1Cc2ccccc2C1=O,-18,24,13,12,9,·
Cc1cccc(N2CCN(S(=O)(=O)c3ccc4c(c3)OCCO4)CC2)c1C,1,46*,14,37,12,32*
Cc1ccc(CNC(=O)COc2cc(O)c3c(c2)OC(C)(C)CC3=O)cc1,-13,44*,21,30,8,3
COc1ccc(OC)c(S(=O)(=O)CC(=O)c2cc3ccc(OC)cc3oc2=O)c1,-35,30,10,38,9,·
CCSc1nc2c(cnn2-c2ccc(C)cc2)c(=O)[nH]1,-18,41*,16,17,14,-6
COc1ccc(C)cc1N(C(=O)c1ccc(C#N)cc1)C1=NC(C)(C)CS1,34,40,7,11,5,-3
CN(CCCC(=O)O)c1ccc(N=Nc2ccc([N+](=O)[O-])cc2)cc1,10,54*,27,48,27,45*
COc1ccc(-n2nc(C(=O)Nc3ccc(OC)c(OC)c3)c3c4ccccc4n(C)c3c2=O)cc1,-85,41*,-5,5,17,-1
Cc1ccc(C(=O)N/N=C(/CC(=O)c2cccs2)C(F)(F)F)cc1,-40,47*,-3,47,27,29*
O=c1oc(Nc2cccc(F)c2)nc2ccccc12,33,16,2,26,21,·
O[C@@H]1CN(Cc2ccccc2Cl)CC[C@H]1N1CCOCC1,8,-16,19,5,-1,·
Fc1ccccc1CN1CCC(Cc2ccccc2)CC1,9,6,16,-4,-6,·
Cc1ccc(-c2cc([C@H]3[C@H]4C=CC[C@@H](C)[C@@H]4C(=O)N3Cc3ccccc3)ccc2F)cc1,-25,18,18,-5,-9,·
C/C(=N\NC(=S)Nc1cccc(C)c1)c1cc2ccccc2o1,-17,47*,25,35,37,39*
Cc1cc(Cl)ccc1OCC(=O)Nc1nc(-c2cccnc2)cs1,-35,-8,5,-10,-4,·
c1ccc(-c2noc(CN3CCN(C(c4ccccc4)c4ccccc4)CC3)n2)cc1,-16,45*,7,19,29,12
COC(=O)c1cccc(Nc2cc(C)nc(-c3ccccc3O)n2)c1,-25,62*,12,35,38,35*
CCOC(=O)c1c(NC(=O)CC)sc(C(=O)N2CCCCC2)c1C,4,-3,26,0,-4,·
O=C(NCCn1ccc2ccccc21)c1ccc(S(=O)(=O)N2CCCCC2)cc1,8,41*,-10,34,20,27
O=C(COn1nnc2ccc(Cl)cc21)NC12CC3CC(CC(C3)C1)C2,12,40*,-10,48,37,32*
COc1ccc(CCNC(=O)CSc2nnc(-c3ccc(F)cc3)o2)cc1OC,24,3,1,4,6,·
Nc1ccc2oc(-c3cccc(Br)c3)nc2c1,-16,60*,-15,37,37,50*
C=C(C)CSc1nncn1/N=C/c1ccc(OC)cc1,14,43*,-1,28,19,32*
COC(=O)[C@@H]1CCCN1C(=O)CCc1nnc(C2CCCCC2)o1,-17,12,10,9,-5,·
SMILES,PfHsp90 yeast 2,tim10-1 inh,NLRP3 yeast inh,tim23-1 inh,TIM10 inh,tim10-1 conf
CCOc1ccccc1NC(=O)C(OC(=O)c1ccc(O)cc1)c1ccccc1 (stereo unspecified),1,42*,19,35,33,38*
CCOC(=O)C1(Cc2cccc(OC)c2)CCCN(C(=O)CNC(C)=O)C1 (stereo unspecified),-8,-11,10,1,1,·
Cc1cccc(/C(N)=N/OC(=O)c2ccncc2)c1,-50,26,12,8,36,·
COc1ccccc1NC(=S)NC(=O)C(C)(C)C,-30,50*,19,23,18,17
COc1cc(/C=N/O)cc(Br)c1OCc1ccc(Cl)cc1,6,44*,16,-5,20,28
O=C(c1ccc2c(c1)OCO2)N1CCN(CCN2C(=O)c3cccc4cccc(c34)C2=O)CC1,13,·,·,·,·,·
COc1cc2c(C#N)c(N3CCCC3)nc(N)c2c(N)n1,10,43*!,2,48,27,22
O=C(CSc1cn(CCNC(=O)c2cccs2)c2ccccc12)NC1CCCCC1,-5,18,-3,18,4,·
O=C(C[C@@H]1C/C=C\CCC(=O)O[C@H](c2ccccc2)CNC1=O)N[C@H](CO)Cc1ccccc1,22,-9,-17,-7,3,·
CC(C)c1ccc(S(=O)(=O)Nc2ccc(SC(F)F)cc2)cc1,-38,50*,5,43,26,28*
C=CCc1cccc(/C=N/NC(=O)c2ccc3nc[nH]c3c2)c1O,-11,44*,16,1,7,-2
CC(C)N(Cc1ccccc1)S(=O)(=O)c1ccc(Cl)nc1,·,-13,31,18,-22,·
COc1cccc(-c2nn(C)c3sc(C(=O)NCc4ccccn4)cc23)c1,-23,45*,17,30,13,18
Cc1cc(NC(=S)N(CCN2CCOCC2)Cc2ccccc2F)ccc1Cl,19,44*,5,25,32,16
COc1ccc(Cl)cc1NC(=O)CNc1ccccc1CN(C)C1CCCCC1,-11,43*,-11,19,17,30*
Cc1ccc(S(=O)(=O)/N=C(\N)Nc2nc(C)c3ccccc3n2)cc1,7,45*,7,31,7,10
COc1ccc(-c2csc(NC(=O)CSCc3c(C)noc3C)n2)cc1OC,-3,16,-9,21,10,·
CC(C)c1ccc(S(=O)(=O)N2CCN(CC(=O)c3ccc(O)c(O)c3)CC2)cc1,-16,50*,7,24,22,9
Cc1cc2cc(CCNC(=O)c3ccc(C)c([N+](=O)[O-])c3)c(=O)[nH]c2cc1C,3,0,19,9,10,·
COc1cccc(C(=O)NC2CCCc3c2cnn3-c2ccc(C)c(C)c2)c1OC (stereo unspecified),-5,31,17,28,2,·
CCC/C(O)=C1\C(=O)CC(c2ccccc2)CC1=NCCc1c(C)[nH]c2ccc(C)cc12 (stereo unspecified),-41,6,7,13,7,·
Nc1ccccc1Nc1cc(-c2cccc(Cl)c2)nn1-c1ccccc1,-8,40*,31,38,26,34*
